The structures appear in SMILES notation. Hit rate of the full screen: of about 68,000 compounds, about 2,700 (4%) showed an effect of 50% or more. The full list was thinned out, with strong results kept by preference.

In this assay the test system is Plasmodium berghei. In words: Screen against P. berghei liver stage (PbLuc), transformed with Luciferase, at 2uM. The assay is classed as functional, HepG2. Conditions: tested at 2 uM.
On to `Cc1cc(C(F)(F)F)nc(CNc2cc(C)nc3cc(C)nn23)n1`, for which the INHIBITION was -15.4%.

As for `Cc1cc(C(=O)N2CCCC(c3ccc(C(=O)O)cc3)C2)c(C)o1` (stereo not drawn), the INHIBITION is given as -56.9%. As for `Cc1occc1C(=O)N1CCC2(CCN(Cc3nccs3)C2)CC1`, the INHIBITION was found to be -6.15%.

Take `CC(C)c1nc2c(n1C)CCN(CC(=O)Nc1ccc(Cl)cn1)C2`: the INHIBITION was 51.92%.

Turning to `COCc1nc(C(=O)N2CCCC(n3ccnc3C(C)C)C2)cs1` (stereo not drawn), the INHIBITION is 52.52%. As to `CC(C)c1cc(C(=O)N2CCc3nc(C4CCCN4)ncc3C2)cs1` (stereo not drawn), the INHIBITION worked out at 67.83%. Regarding `Cn1cccc1C(=O)OCCNC(=O)c1ccccc1`, the INHIBITION was -9.17%. The figure for `COc1ccc(CS(=O)(=O)CC(=O)NCC2CC2)cc1F` is 29.89%.

Consider `COc1ccccc1Oc1ncccc1CNC(=O)C1(C)CCCNC1` (stereo not drawn), for which the INHIBITION worked out at 43.27%.

`COCC(=O)N1CC(c2csc(NC(C)=O)n2)C1`: the INHIBITION stood at 50.74%. The figure for `C=C(C)CN(CC)Cc1nc(CC)no1` is 29.39%; for `CCN(CC)C(=O)c1cc(Br)cc(S(=O)(=O)N2CCOCC2)c1F` it is 0.48%. Turning to `O=S(=O)(Cc1ccccc1F)NCCCN1CCCCC1`, the INHIBITION is recorded as 21.18%. The figure for `COc1ccc(NC(=O)C(c2cccc(F)c2)N2CCOCC2)cc1` (stereo not drawn) is 26.65%. For `COc1cccc2c(=O)n(C3CCNCC3)cnc12`, the INHIBITION amounted to 24.6%. To `CCc1cc(N2CCCNCC2)n2nc(C)c(C)c2n1` belongs 14.23%; to `O=C1OCCN1CCc1nc(-c2cc3c4c(c2)CC(=O)N4CCC3)cs1`, 78.51%; to `O=C1CO[C@H]2CN(S(=O)(=O)c3ccccc3)C[C@H]2N1Cc1ccccc1`, 15.98%.

For the compound `O=C(CCc1nc(Cl)n[nH]1)N1CCC2(CCCNC2=O)C1` (stereo not drawn), the INHIBITION is -35.22%.

Regarding `COCc1nc(C(=O)NS(=O)(=O)c2cc(F)ccc2F)cs1`, the INHIBITION is on record as 29.37%. The figure for `CC(C)N(CCNC(=O)c1ccc(S(=O)(=O)NC2CC2)cc1)C(C)C` is 58.12%. Consider `O=C(Cc1ccc2c(c1)OCCO2)N1CCCC(n2cncn2)C1` (stereo not drawn), for which the INHIBITION was -7.15%. Turning to `Cc1nc(C)n(CC2CCCN(CCOc3ccc(F)cc3)C2)n1` (stereo not drawn), the INHIBITION is listed as -23.18%. The figure for `Cc1ccc(C(CCNCCN(C)C)C2CCOC(C)(C)C2)cc1` (stereo not drawn) is 26.52%; for `COc1cccc(Cn2c(C)c(C)oc2=O)c1OC` it is 23.87%; for `Cc1ccsc1CNC1CCCN(Cc2noc(C3CC3)n2)C1` (stereo not drawn) it is 17.59%. Consider `CCCC(NC(=O)c1cc(C2CC2)[nH]n1)c1nnc2ccccn12` (stereo not drawn), for which the INHIBITION is 19.42%. On to `COc1ccccc1OCCCc1cncc(C(N)=O)c1`, for which the INHIBITION is recorded as -69.92%. Turning to `COC(=O)CCC(=O)Nc1ccc(Br)c(C)n1`, the INHIBITION is listed as 11.88%. Turning to `Cn1cc(CN2C[C@@H]3COC[C@]3(CNC(=O)c3ccccc3)C2)cn1`, the INHIBITION is listed as 23.43%. In the case of `CCc1ccc(CN2CCc3ncnc(N4CCOCC4)c3CC2)o1`, the INHIBITION was found to be -21.37%. Consider `CC(CNC(=O)c1c[nH]nn1)Oc1cccc(Br)c1` (stereo not drawn), for which the INHIBITION came to -10.85%.

Regarding `Cc1ccc(-n2ccnc2-c2cn(C3CCNCC3)nn2)c(Cl)c1`, the INHIBITION is 36.26%. As for `CCn1cc(NC(=O)NCC(O)c2ccccc2)cn1` (stereo not drawn), the INHIBITION was 20.28%. `CNC(=O)CN1CCCC12CCN(C(=O)c1ccsc1)CC2`: the INHIBITION worked out at 24.15%. For the compound `O=C(Cc1ccccc1)N1CCC2(CC(=O)N(c3ccsc3)C2)C1` (stereo not drawn), the INHIBITION is reported as -54.51%.

As to `Cc1cc(NC(=O)CN2CCC(N(C)Cc3ncc(C)o3)C2)n(C)n1` (stereo not drawn), the INHIBITION came out at 57.11%.

For `CCOCCCNC(=O)NCc1c(C)nn(C)c1C`, the INHIBITION is on record as 6.4%. The figure for `COc1ccc(Cl)cc1S(=O)(=O)N(C)CC(=O)Nc1cccnc1` is -66.51%. Regarding `O=C(C1CCCC1)N1C[C@@H]2CCN(c3cnccn3)C[C@@H]2C1`, the INHIBITION is given as 28.75%. Turning to `COCCNc1nc2c(c(N3CCn4nc(C)cc4C3)n1)CCNCC2`, the INHIBITION is given as 51.19%. Regarding `O=C(CCCn1cncn1)N1CCC2(CCCN(CC3CC3)C2=O)C1` (stereo not drawn), the INHIBITION was 23.19%. To `Brc1cnc(NCCCOCC2CCOC2)nc1` (stereo not drawn) belongs 20.3%; to `CC(C)(O)CN1CCN(C(=O)c2cccn2Cc2cccnc2)CC1`, 54.5%; to `CN(C)CCN1CCO[C@@H]2CN(C(=O)Cc3ccsc3)CC[C@@H]2C1`, -19.51%. For the compound `COc1ccc2c(c1)CCCN(C(C)C(=O)NC(N)=O)C2` (stereo not drawn), the INHIBITION is reported as 6.92%. The figure for `O=C(N1CCCC1)N1CCCC2(CCN(c3ccsc3)C2=O)C1` (stereo not drawn) is 45.82%; for `N#Cc1cccc(CNC(=O)NC2CCN(CC(F)F)CC2)c1` it is 67.51%; for `CN(C)C(=O)C1CCC2(CCN(Cc3ccc4ccccc4n3)CC2)O1` (stereo not drawn) it is 23.26%.

With `CN1CCCCC1Cc1nc2c(cc1C(N)=O)CCC2` (stereo not drawn), the INHIBITION is given as 62.39%. For the compound `O=C(NCCn1ccc(-c2ccncc2)n1)c1ccc2c(c1)OCO2`, the INHIBITION came out at 6.33%.

As for `Cn1ccnc1CCNS(=O)(=O)c1ccc(Br)cc1`, the INHIBITION is on record as -16.21%. As for `O=C(Cc1csc(-c2ccoc2)n1)NCCC(=O)N1CCCCC1`, the INHIBITION worked out at 45.56%.

For the origin of these results see ChEMBL document CHEMBL4513216, “Probing the Open Global Health Chemical Diversity Library for Multistage-Active Starting Points for Next-Generation Antimalarials” (ACS Infect Dis, 2020).
